Where a name gives a salt, the structure may show the parent alone. ± gives the standard deviation of the averaged measurements.
Legend:
[1] = system: Saccharomyces cerevisiae BY4741 SeMeCo community; assay: mean cell size (pixel area) (pixels); higher = larger cells; settings: 10 µM; 24 h; SM minimal medium
How it was run: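 Mean cell pixel area per well was measured in a four-plasmid fluorescent community of Saccharomyces cerevisiae BY4741, where every plasmid complements one auxotrophy and carries a fluorescent marker. Cells from an overnight preculture at OD600 = 1.0 were diluted to OD600 = 0.3 and dispensed at 70 µl into 384-well plates acoustically predosed with drug to a final 10 µM in SM medium. Incubation lasted 24 h, followed by paraformaldehyde fixation, automated confocal imaging and analysis in Harmony. Reported figures are averaged over 3 replicates. Same SeMeCo high-content imaging drug screen: Selleck FDA-approved drugs at 10 µM, 24 h in SM medium, 384-well plates, 3 replicates.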

[2] = system: Saccharomyces cerevisiae BY4741 SeMeCo community; assay: z-score of prototroph abundance vs DMSO median; higher = larger share of this subpopulation than in DMSO controls; settings: 10 µM; 24 h; SM minimal medium; subpopulation (auxotrophy): Prototroph
How it was run: (§1)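 Cells of a Saccharomyces cerevisiae BY4741 community, carrying four plasmids that each restored one auxotrophy and encoded a distinct fluorescent protein, were pre-grown overnight to OD600 1.0 and diluted to 0.3. A 70 µl volume was added to 384-well plates acoustically predosed with library drugs (10 µM final) and grown 24 h in minimal SM medium. After paraformaldehyde fixation, automated confocal microscopy was used, with single-auxotroph fluorescent strains for thresholds and autofluorescence correction. The abundance of each subpopulation was scored as a z-score against the vehicle-well median.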

[3] = system: Saccharomyces cerevisiae BY4741 SeMeCo community; assay: z-score of subpopulation abundance vs DMSO median, subpopulation auxotrophic for L; higher = larger share of this subpopulation than in DMSO controls; settings: 10 µM; 24 h; SM minimal medium; subpopulation (auxotrophy): L
How it was run: as §1

[4] = system: Saccharomyces cerevisiae BY4741 SeMeCo community; assay: z-score of subpopulation abundance vs DMSO median, subpopulation auxotrophic for U; higher = larger share of this subpopulation than in DMSO controls; settings: 10 µM; 24 h; SM minimal medium; subpopulation (auxotrophy): U
How it was run: as §1

[5] = system: Saccharomyces cerevisiae BY4741 SeMeCo community; assay: z-score of subpopulation abundance vs DMSO median, subpopulation auxotrophic for H; higher = larger share of this subpopulation than in DMSO controls; settings: 10 µM; 24 h; SM minimal medium; subpopulation (auxotrophy): H
How it was run: as §1

[6] = system: Saccharomyces cerevisiae BY4741 SeMeCo community; assay: z-score of subpopulation abundance vs DMSO median, subpopulation auxotrophic for LU; higher = larger share of this subpopulation than in DMSO controls; settings: 10 µM; 24 h; SM minimal medium; subpopulation (auxotrophy): LU
How it was run: as §1

[7] = system: Saccharomyces cerevisiae BY4741 SeMeCo community; assay: z-score of subpopulation abundance vs DMSO median, subpopulation auxotrophic for LM; higher = larger share of this subpopulation than in DMSO controls; settings: 10 µM; 24 h; SM minimal medium; subpopulation (auxotrophy): LM
How it was run: as §1

[8] = system: Saccharomyces cerevisiae BY4741 SeMeCo community; assay: z-score of subpopulation abundance vs DMSO median, subpopulation auxotrophic for HM; higher = larger share of this subpopulation than in DMSO controls; settings: 10 µM; 24 h; SM minimal medium; subpopulation (auxotrophy): HM
How it was run: as §1

[9] = system: Saccharomyces cerevisiae BY4741 SeMeCo community; assay: z-score of subpopulation abundance vs DMSO median, subpopulation auxotrophic for HU; higher = larger share of this subpopulation than in DMSO controls; settings: 10 µM; 24 h; SM minimal medium; subpopulation (auxotrophy): HU
How it was run: as §1

[10] = system: Saccharomyces cerevisiae BY4741 SeMeCo community; assay: z-score of subpopulation abundance vs DMSO median, subpopulation auxotrophic for UM; higher = larger share of this subpopulation than in DMSO controls; settings: 10 µM; 24 h; SM minimal medium; subpopulation (auxotrophy): UM
How it was run: as §1

[11] = system: Saccharomyces cerevisiae BY4741 SeMeCo community; assay: z-score of subpopulation abundance vs DMSO median, subpopulation auxotrophic for HL; higher = larger share of this subpopulation than in DMSO controls; settings: 10 µM; 24 h; SM minimal medium; subpopulation (auxotrophy): HL
How it was run: as §1

[12] = system: Saccharomyces cerevisiae BY4741 SeMeCo community; assay: z-score of subpopulation abundance vs DMSO median, subpopulation auxotrophic for HLM; higher = larger share of this subpopulation than in DMSO controls; settings: 10 µM; 24 h; SM minimal medium; subpopulation (auxotrophy): HLM
How it was run: as §1

[13] = system: Saccharomyces cerevisiae BY4741 SeMeCo community; assay: z-score of subpopulation abundance vs DMSO median, subpopulation auxotrophic for HUM; higher = larger share of this subpopulation than in DMSO controls; settings: 10 µM; 24 h; SM minimal medium; subpopulation (auxotrophy): HUM
How it was run: as §1

[14] = system: Saccharomyces cerevisiae BY4741 SeMeCo community; assay: z-score of subpopulation abundance vs DMSO median, subpopulation auxotrophic for HLUM; higher = larger share of this subpopulation than in DMSO controls; settings: 10 µM; 24 h; SM minimal medium; subpopulation (auxotrophy): HLUM
How it was run: as §1

[15] = system: Saccharomyces cerevisiae BY4741 SeMeCo community; assay: z-score of subpopulation abundance vs DMSO median, subpopulation auxotrophic for M; higher = larger share of this subpopulation than in DMSO controls; settings: 10 µM; 24 h; SM minimal medium; subpopulation (auxotrophy): M
How it was run: as §1

[16] = system: Saccharomyces cerevisiae BY4741 SeMeCo community; assay: z-score of subpopulation abundance vs DMSO median, subpopulation auxotrophic for LUM; higher = larger share of this subpopulation than in DMSO controls; settings: 10 µM; 24 h; SM minimal medium; subpopulation (auxotrophy): LUM
How it was run: as §1

| Compound | mean cell size [1] | z-score of prototroph abundance [2] | z-score of subpopulation abundance [3] | z-score of subpopulation abundance [4] | z-score of subpopulation abundance [5] | z-score of subpopulation abundance [6] | z-score of subpopulation abundance [7] | z-score of subpopulation abundance [8] | z-score of subpopulation abundance [9] | z-score of subpopulation abundance [10] | z-score of subpopulation abundance [11] | z-score of subpopulation abundance [12] | z-score of subpopulation abundance [13] | z-score of subpopulation abundance [14] | z-score of subpopulation abundance [15] | z-score of subpopulation abundance [16] |
| --- | --- | --- | --- | --- | --- | --- | --- | --- | --- | --- | --- | --- | --- | --- | --- | --- |
| COc1cc(NC(C)CCCN)c2ncccc2c1 (stereo not drawn) [Primaquine Diphosphate] | 12.6 ± 0.24 | 0.58 | -0.56 | -1.22 | 0.32 | -1.15 | 0.09 | 0.98 | -1.2 | -0.88 | -0.43 | 0.32 | -1.39 | -0.49 | – | – |
| COCC1=C(C(=O)OC(C)OC(=O)OC(C)C)N2C(=O)[C@@H](NC(=O)/C(=N\OC)c3csc(N)n3)[C@H]2SC1 (stereo partly drawn) [Cefpodoxime proxetil] | 12.25 ± 0.089 | -0.89 | – | 0.51 | -0.09 | – | 0.62 | 0.76 | 0.99 | 0.01 | -0.24 | – | 0.76 | 0.35 | 0.5 | 0.36 |
| CCCc1cc(C(N)=S)ccn1 [Protionamide] | 12.4 ± 0.19 | – | 0.04 | -0.66 | -0.56 | -0.68 | 0.16 | 0.36 | -0.73 | 0.32 | -0.83 | – | 0.47 | -0.96 | 0.32 | -0.28 |
| CC[C@@H]([C@H](C)O)n1ncn(-c2ccc(N3CCN(c4ccc(OC[C@@H]5CO[C@@](Cn6cncn6)(c6ccc(F)cc6F)C5)cc4)CC3)cc2)c1=O [Posaconazole] | 12.34 ± 0.068 | – | -0.49 | 0.25 | 16.6 | 3.33 | 4.46 | 11.5 | 16.4 | 10.8 | 10.8 | – | 11.8 | 12.3 | -1.66 | 7.85 |
| CCc1nn(CCCN2CCN(c3cccc(Cl)c3)CC2)c(=O)n1CCOc1ccccc1 [Nefazodone hydrochloride] | 12.38 ± 0.1 | -1.27 | – | – | 2.06 | 0.49 | – | 0.55 | 0.21 | -0.31 | 0.71 | 0.6 | -0.23 | 0.44 | -0.42 | 0.49 |
| CC1(C)S[C@@H]2[C@H](NC(=O)[C@H](N)c3ccccc3)C(=O)N2[C@H]1C(=O)O [Ampicillin sodium] | – | – | – | – | -0.9 | – | -0.28 | -0.71 | 0.1 | -0.31 | -0.73 | -0.99 | – | -0.67 | -0.4 | – |
| C#CCN(C)Cc1ccccc1 [Pargyline hydrochloride] | 12.7 ± 0.23 | 0.24 | – | 0.56 | -0.83 | 1.29 | -0.51 | -0.95 | -0.08 | -0.55 | -0.44 | – | 0 | 0.1 | -0.55 | 0.15 |
| CCN(CC)CCOC(=O)c1ccc(N)cc1Cl [Chloroprocaine HCl] | 12.51 ± 0.1 | – | 0.95 | 0.25 | -0.3 | 0.13 | 0.62 | -0.02 | – | 0.74 | -0.09 | – | 0.14 | 0.58 | 0.42 | – |

Source: the supplement of paper PMC8975748
